The supplement of paper PMC10981050
Where “and” joins values, the source holds several entries; their conditions need not be identical. Equal values may be shown once. Where a name gives a salt, the structure may show the parent alone.

Assays:
Experiment in all cases: cell viability relative to vehicle control; higher = less cytotoxic
Details in all cases: 10 µM
K562 = system: K562
Procedure, shortened: (§1)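 Screening covered the Selleck bioactive, kinase and epigenetic probe libraries, less identity-inconsistent compounds, on CRISPR-edited mutant clones and isogenic wild-type clones of four leukaemia lines. Cells, at 2000 per well in 50 µL medium, received a single 10 µM acoustically dispensed dose. After 48 h the supernatant was removed and CellTiter-Glo luminescence was read. Viability was analysed in Genedata Screener as percent of the on-plate vehicle control.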

MARIMO = system: MARIMO
Procedure, shortened: as §1

MOLM14 = system: MOLM14
Procedure, shortened: as §1

OCI-AML2 = system: OCI-AML2
Procedure, shortened: as §1

SMILES | cell viability (K562; SRSF2 genotype: SRSF2 P95H/wt) | cell viability (K562; SRSF2 genotype: SRSF2 wt/wt) | cell viability (MARIMO; SRSF2 genotype: SRSF2 P95H/wt) | cell viability (MARIMO; SRSF2 genotype: SRSF2 wt/wt) | cell viability (MOLM14; SRSF2 genotype: SRSF2 P95H/wt) | cell viability (MOLM14; SRSF2 genotype: SRSF2 wt/wt) | cell viability (OCI-AML2; SRSF2 genotype: P95H/wt) | cell viability (OCI-AML2; SRSF2 genotype: wt/wt)
COc1ccc2c(c1O)-c1c(O)c(OC)cc3c1[C@H](C2)[N+](C)(C)CC3 [Magnoflorinechloride] | 99.2% and 99.7% | 98.2% | 99.4% | 103% | 103% | 102% | 93.8% | 98.7%
Cc1cccc(Nc2cc(Cl)nc(SCC(=O)O)n2)c1C | 95.6% and 95.5% | 97.2% | 98.9% | 99.9% | 95.9% | 98.5% | 90.3% | 94.4%
CC(C)CCNc1ncccc1C(=O)N1CCN(Cc2ccccc2)CC1 | 103% and 100% | 102% | 93.8% | 105% | 96.9% | 103% | 103% | 105%
O=S(=O)(O)CCSSCCS(=O)(=O)O [Dimesna] | 107% and 101% | 95% | 99.3% | 103% | 96.3% | 99.6% | 106% | 105%
O=C(c1ccc(F)cc1)N1CCCC(c2nc(-c3ccc(F)cc3)no2)C1 (configuration not stated) | 75.7% and 78.6% | 76.6% | 66% | 73.9% | 80.1% | 84.1% | 64.8% | 72.7%
CCc1cc2c(cc1CC)CC(NC[C@H](O)c1ccc(O)c3[nH]c(=O)ccc13)C2 [Indacaterol Maleate] | 68.6% and 83.2% | 75.8% | 73.3% | 77% | 62% | 71.2% | 52.5% | 60.1%
C=CCC(=NOS(=O)(=O)O)S[C@@H]1O[C@H](CO)[C@@H](O)[C@H](O)[C@H]1O (stereo in doubt) [Sinigrin] | 96.4% and 104% | 99.7% | 93.4% | 96.4% | 94.1% | 97.8% | 101% | 101%
O=C(c1ccc(F)c(F)c1Nc1ccc(I)cc1F)N1CC(O)([C@@H]2CCCCN2)C1 [Cobimetinib (GDC-0973, RG7420)] | 22.4% and 35.4% | 35.5% | 27.5% | 28.6% | 29.6% | 21.1% | 18.2% | 26.1%
CCCCCCC(O)C(=O)O (configuration not stated) [2-Hydroxycaprylic acid] | 103% and 102% | 107% | 101% | 105% | 101% | 109% | 105% | 111%
